This note sets out measurements from PubChem BioAssay AID651692 (Broad Institute, 2012).

The assay is described as follows: MDA-MB-231 cell growth inhibition, dose response, cytotoxicity control for RAD54 inhibitor project, CellTiter-Glo luminescence, cherry-pick (AID 651692).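 Note: more negative values mean stronger loss of viable cell signal.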 The note with it: MDA-MB-231 viability, 24 h; series mostly up to 26 µM. (In general: In ATP-based viability assays light output follows the ATP content of the culture.)

Potency and affinity values are given separately. Active and inactive are the calls of the source.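 Rule for the calls: active = fitted half-maximal concentration for loss of cell signal no higher than twice the top valid tested concentration; inconclusive = flat curve at 30 to 70% inhibition, or poor fit; inactive = flat within 30%, signal rise, or potency above limit.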

Turning to `CN1CCN(c2nc(-c3cccc([N+](=O)[O-])c3)nc3ccccc23)CC1`, the compound was called inactive.
For the compound `Cc1cc2ccc3ccccc3c2cc1CN(C)C`, the outcome was inactive.
Turning to `Cn1c2ccccc2c(=O)c2cc(NCCCN3CCOCC3)ccc21`, the call was inactive.
Turning to `CCOC(=O)Nc1c2ccccc2nc2ccccc12`, the outcome was inactive.
On to `CCN(CC)CCNC(=O)c1cc2c(-c3ccc(Cl)cc3)nn(C)c2s1`, for which the result was inactive.
As for `Cc1c(O)c(CN(C)C)cc2c1oc(=O)c1ccccc12`, the call was inactive.
For the compound `CCN(CC)CCNc1ccc(CO)c2oc3cc(Cl)ccc3c(=O)c12`, the call was inactive.
For `CCN1CCN(CCCNC(=O)c2cc3cc4ccc(OC)cc4nc3o2)CC1`, the compound was called inactive.
In the case of `COc1cccc(-c2nc(NCCN3CCOCC3)c3ccccc3n2)c1O` it was “inactive”.
For `Cc1ccc2nc3c(c(Nc4ccc5c(c4)OCCO5)c2c1)CCC3`, the outcome was inactive.
In the case of `COc1ccc(C(=O)Nc2cc(C)c(NC(=O)c3ccccc3OC)cn2)cc1`, the compound was classed as inactive.
For the compound `Cc1nc2ccccc2c2oc(C(=O)NCCN3CCN(C)CC3)cc12`, the call was inactive.
